FMDV inh: foot and mouth disease virus antiviral activity; hit rate 1.2% among 410,000; FMDV antiviral cell-based qHTS; AID 1159524; Potency, µM (doses to about 57.9 µM), without a hit: at the highest dose activity change, negative = inhibition, usual class: inhibitors; calls by dose curve; tested in HEK293T cells; also: read-out not given here; potency is read from the fitted curve at half-maximal effect; nearly all actives have a fitted effect of over 45% in size
RE007 growth inh: less growth of the S. pombe RE007 Vpr strain; S. pombe RE007 Vpr strain, BacTiter-Glo ATP luminescence, 24 h; Potency, µM (highest dose often 92.2 µM), inactives show at the top dose activity change, negative = less growth, actives largely listed as inhibitors; hit rate 0.21% among 360,000; AID 651644; active = well fitted falling curve with a large enough effect; inconclusive = small, poorly fitted or top-dose-only effect; inactive = no such curve, though single readings can be large or run the other way; also: potency is read from the fitted curve at half-maximal effect; nearly all actives have a fitted effect of over 50% in size
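Fission yeast RE007 carrying one integrated HIV-1 vpr copy, seeded at OD 0.01 in PMG+AL medium with 23 nL pinned compound. Grown 24 h at 30 degrees; viability read by BacTiter-Glo luminescence after 5 min.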
Sm TGR block: inhibitors of Schistosoma mansoni thioredoxin glutathione reductase. Q962Y6. Potency, µM (doses to about 114 µM), for the others: top-dose activity change, negative = inhibition, actives largely listed as inhibitors. purified TGR, DTNB reduction, TNB absorbance 405 nm. hit rate 3% among 360,000; also: potency is read from the fitted curve at half-maximal effect; nearly all actives have a fitted effect of over 60% in size
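TGR 20 nM + NADPH 100 uM (dispensed conc.), cpd preinc 15 min RT; start with NADPH (500 uM addition) then DTNB (15 mM addition). Kinetic TNB absorbance, 405 nm filter. Four-parameter Hill fit across titration.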
Tb PYK inh: inhibitors of Trypanosoma brucei pyruvate kinase | Q57TT1 | TbPYK enzyme, Kinase-Glo Plus ATP luminescence, 45 min | Potency, µM (titrated, usually from 76.8 µM), for inactives: at the highest dose activity, negative = inhibition, most hits filed as inhibitors | hit rate 0.12% among 410,000; also: potency is read from the fitted curve at half-maximal effect; nearly all actives have a fitted effect of over 50% in size
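T. brucei PYK with substrate was exposed to pin-transferred compounds across a concentration series, then started with 130 uM ADP (final). After 45 min at room temperature, Kinase-Glo Plus luminescence was read, normalized and curve-fitted.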
HCMV inh: blocks human cytomegalovirus replication; HFF cells, HCMV-luciferase reporter, 72 h; hits give low values; hit rate 4.5% among 410,000; AID 1259415; activity change, negative = inhibition, % at 57.5 µM; in the data active = activity change below about -60%; inconclusive = no clear call, values can overlap the other calls; inactive = above about -39%
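After 16 h attachment at 37C, HFF cells received test compound and HCMV-luciferase (1 PFU/cell); reporter luminescence read 72 h later, data normalized against buffer-only and known inhibitor Salinomycin.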
FBPA Giardia inh: blocks Giardia fructose-bisphosphate aldolase activity | A8B2U2 | purified Giardia FBPA | Potency, µM (top dose mostly 59.6 µM), inactives show top-dose activity, negative = inhibition, most hits filed as inhibitors | hit rate 0.71% among 290,000; also: potency is read from the fitted curve at half-maximal effect; nearly all actives have a fitted effect of over 55% in size
Target sequence (A8B2U2 whole entry, looked up): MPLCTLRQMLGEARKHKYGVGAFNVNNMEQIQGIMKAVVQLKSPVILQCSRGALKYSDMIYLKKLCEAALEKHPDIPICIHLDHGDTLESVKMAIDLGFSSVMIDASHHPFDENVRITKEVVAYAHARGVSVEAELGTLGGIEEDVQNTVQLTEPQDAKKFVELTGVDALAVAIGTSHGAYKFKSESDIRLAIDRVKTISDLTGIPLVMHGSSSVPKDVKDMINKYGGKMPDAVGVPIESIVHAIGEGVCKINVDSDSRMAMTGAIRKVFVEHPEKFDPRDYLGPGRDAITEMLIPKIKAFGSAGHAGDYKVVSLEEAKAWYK
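40 nM FBPA preincubated 10 min at RT with compound (up to 57.5 uM final), then substrate plus GAPDH/TPI/NAD/arsenate coupling and diaphorase/resazurin added. Fluorescence read after 20 min at RT, 525/598 nm.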
* marks the source's active call; other numbers are inactive results; u = inconclusive; x = no result given; + = active, no number; [ ] = dose if it differs, or a comment. Most compounds without a hit are left out; they make up all but 7.7% or so of the library. Unless noted, calls follow the shape of the dose curve; as a rule, active = well fitted curve in the direction sought with a large enough effect; inconclusive = small, poorly fitted or top-dose-only effect, or another doubt; inactive = no such curve, though single readings can be large; an effect the other way counts as inactive or inconclusive. % is scaled to controls: 0 for no effect and ±100 for the full control effect.

SMILES	FMDV inh	RE007 growth inh	Sm TGR block	Tb PYK inh	HCMV inh	FBPA Giardia inh
On1onc2c3cc(-c4ccccc4)nc3ccc21	23.7%	-7.9%	2.2%	-2.2%	-108.0*	-26.6%
CCOc1ccc(C(=O)NCCn2cc(SCC(=O)NCCc3ccc(OC)c(OC)c3)c3ccccc32)cc1	-29.0%	x	-9.0%	-4.4%	-14.7	x
COc1ccc(OC)c(CNc2ncc(-c3ccc(Cl)cc3)n2C)c1	-10.3%	x	-2.3%	-0.1%	-0.5	x
Cc1nn2c(=O)cc(COC(=O)c3cccc(NC(=O)COc4ccc(C)c(C)c4)c3)nc2s1	15.3%	x	24.6%	2.5%	-61.7*	x
CC(C)=CC(=O)Nc1ccc(Cl)cc1	39.8%	-15.8%	-5.4%	-10.6%	5.2	-12.4%
CC1CCCCC1NC(=O)COC(=O)c1c2c(nc3ccccc13)/C(=C/c1ccco1)CC2 (stereo not given)	20.8%	-8.3%	14.1µM*	-9.2%	-32.7	-14.8%
COc1ccc(OCC(=O)Nc2ncc3c(n2)CC(C)(C)CC3=O)cc1	-14.1%	-5.3%	2.5%	-0.1%	13.0	-2.0%
Cc1ccccc1-c1nc(CS(=O)(=O)CC(=O)N2CCN(c3ccccc3)CC2)c(C)o1	u	x	6.2%	3.5%	-28.8	x
O=C(COc1ccccc1Cl)Nc1cc(-c2ccccc2F)nn1-c1ccccc1	0.0%	x	1.4%	-10.5%	6.3	x
CCOc1ccc(CCNC(=O)c2sc3ncccc3c2-n2c(C)ccc2C)cc1	u	x	21.3%	1.9%	15.2	x
CCCCC[C@H](O)/C=C/[C@H]1C=CC(=O)[C@@H]1C/C=C\CCCC(=O)O	6.7%[6.7 µM]	x	39.8µM*	x	x	9.6%
Cc1ccc(NC(=O)CN2C=NS(=O)(=O)c3ccccc32)c(C)c1	15.8%	x	2.0%	3.1%	-3.0	x
CCOC(=O)c1cnc2ccccc2c1Nc1cccc(OC)c1	-17.1%	x	6.8%	1.3%	1.7	x
COc1ccc(CCNC(=O)c2cnc3sc(N4CCOCC4)nn3c2=O)cc1OC	0.0%	x	1.3%	-4.7%	9.8	x
Cc1ccc(-n2c(Cc3cccn3C)nnc2SCC(=O)NCc2ccco2)cc1	20.5%	-1.7%	39.8µM*	-9.7%	-26.7	-2.8%
CCCn1c(SCC(=O)Nc2ccc(C(=O)Nc3ccccc3OC)cc2)n[nH]c1=O	31.6µM*	0.4%	3.4%	1.7%	-15.3	-5.7%
O=S(=O)(Nc1ccc(Cc2ccncc2)cc1)c1ccc(Cl)c(Cl)c1	-5.6%	-3.4%	13.8%	-2.2%	u	-0.4%
COc1ccc(OC)c(C(=O)N2CCOc3ccc(C(C)(O)CN(C)C)cc3C2)c1 (stereo not given)	0.0%	x	x	x	x	x
O=C(NCCc1csc(-c2ccc(F)cc2)n1)c1c(F)cccc1Cl	-4.4%	x	-13.1%	0.9%	-38.5	x
Cc1nnc(N2C(=O)c3oc4ccccc4c(=O)c3C2c2ccc(F)cc2)s1 (stereo not given)	-5.6%	x	-17.3%	12.5%	7.3	x
CCCOc1ccc(C2C(=O)N(C3CCC(C)CC3)CC(=O)N2CCc2ccccc2)cc1OC (stereo not given)	-11.4%	x	-8.0%	-5.6%	-13.4	x
CCc1nc(SCC(=O)NNC(=O)c2ccc(OC)cc2)c2ccccc2n1	-11.9%	-3.0%	1.3%[57.1 µM]	-0.5%	20.2	3.3%
COc1cc(C2C3=C(COC3=O)OC(C)(C)Oc3cc4c(cc32)OCO4)cc(OC)c1OC (stereo not given)	-6.4%	9.7%	x	-4.6%	-79.9*	x
O=C1/C(=C/c2ccco2)SC(=S)N1CCC(=O)N1CCCCC1CCO (stereo not given)	-0.1%	-10.1%	22.4µM*	-20.8%	-91.8*	x
COc1ccc(-c2cc(C(C)=O)c(C)n2CCC(=O)Nc2ccc(C)c(Cl)c2)cc1	-19.6%	x	6.1%	-6.2%[15.4 µM]	+	x
SMILES	FMDV inh	RE007 growth inh	Sm TGR block	Tb PYK inh	HCMV inh	FBPA Giardia inh
Cc1nccn1-c1c([N+](=O)[O-])c(=O)n(C)c2ccccc12	u	1.5%	-16.5%	-0.4%	22.1	-7.9%
Cc1ccccc1S(=O)(=O)Cc1ccc(C(=O)N2CCN(c3cccc(C)c3C)CC2)o1	25.1µM*	-23.7%	-17.1%	-0.6%	-20.0	4.7%
CCCCc1c(-c2ccccc2OC)ncn1C1CCCC1	0.0%	u	x	-12.2%	-94.1*	x
CCOC(=O)c1cnc(-n2nc(C)cc2C)nc1Nc1ccccc1OC	x	x	-16.4%	x	x	-4.6%
CCOc1ccccc1OCCCCn1c(-c2ccc(Cl)cc2)nc2ccccc2c1=O	0.0%	x	-3.2%	-16.2%	12.5	x
Cc1nc2c(ccc3nc(NC(=O)Cc4cccc5ccccc45)sc32)s1	u	-1.5%	-22.4%	-3.9%	-15.5	-0.2%
Cc1[nH]nc(-c2ccc(O)cc2O)c1-c1ccc(Cl)cc1	u	6.2%	-6.3%	-1.3%	-71.5*	x
C=CCCC(=O)N1C[C@H]2CON(C)[C@H]2C[C@H]1c1ccc(Br)cc1	-17.0%	-17.9%	x	0.9%	-100.5*	x
Fc1ccccc1Nc1c2c(nc3ccccc13)CCC2	u	x	9.0%	-0.4%	u	x
CC(/C=C/c1ccco1)=N\NC(=O)c1cc(C)[nH]n1	33.7%	-11.8%	28.2µM*	-6.7%	0.0	u
CC1S/C(=N/N=C/c2ccco2)N(Cc2ccccc2)C1=O (stereo not given)	34.3%	-12.8%	35.5µM*	-2.7%	-10.3	-15.2%
COc1ccc2cc(CNc3ccc(C)cc3)c(=O)n(CC(=O)Nc3ccc(OC)c(Cl)c3)c2c1	-9.9%	x	0.9%	-8.3%	8.9	x
Cc1ccc(Cn2c(C(CO)Nc3nc(-c4ccc(F)cc4)cs3)nc3ccccc32)cc1 (stereo not given)	-0.8%	-3.9%	x	-10.0%	-60.2*	x
Cc1ccccc1N1CC(c2nc3ccccc3n2Cc2ccc(Br)cc2)CC1=O (stereo not given)	0.0%	x	0.0%	-1.9%	-77.7*	x
CC(=O)N1CCN(c2ccc(NCc3ccc(Br)o3)cc2)CC1	-21.6%	x	u	-20.0%	-62.1*	x
CCOc1ccccc1OCCCn1c(-c2ccc(Cl)cc2)nc2ccccc2c1=O	0.0%	x	-2.5%	-23.2%	-2.8	x
COc1cccc(-c2nn3c(-c4ccco4)nnc3s2)c1	32.3%	4.7%[3.69 µM]	44.7µM*	x	26.9	2.8%
O=c1oc2cc(OCc3c(F)cccc3Cl)ccc2cc1-c1ccccn1	-26.9%	1.6%	-27.1%	-3.4%	9.5	6.1%
CC(=O)Nc1ccccc1-c1nc2ccccc2n(C(C)C(=O)Nc2cc(Cl)ccc2C)c1=O (stereo not given)	-17.8%	x	-1.4%	0.1%	9.5	x
CCN(CC)S(=O)(=O)c1ccc2c(c1)C(=NO)c1cc(S(=O)(=O)N(CC)CC)ccc1-2	20µM*	0.0%	7.0%	-1.4%	4.3	0.1%
O=c1c(-c2ccc(F)cc2)nc2cnc(N3CCOCC3)nc2n1CCc1ccccc1	9.0%	x	x	x	x	-0.1%

From PubChem
